PubChem BioAssay AID488969 (Vanderbilt High Throughput Screening Facility, 2010)
Whole data set: some 110,000 compounds, median “z-score” near -0.1, cut for the highest 2% near 2. The sample holds the highest values, similar compounds and a random draw of the others, so the mix is not that of the screen. Activity calls are given as the source filed them.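 The calls were made as follows: active = z-score in the third read window above 3 or below -3; inactive = the rest.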

Molecular target: Metabotropic glutamate receptor 8 (Rattus norvegicus) (UniProt P70579)
Assay: rat mGluR8 modulators via GIRK flux, primary screen, cell-based, thallium flux, HTS (AID 488969)
Conditions: HEK293 rat mGluR8, GIRK (G protein-gated inwardly rectifying potassium channel) thallium flux, FluoZin2; at 10 µM; stronger effect = higher value; submaximal glutamate (EC20) added with thallium

Metabotropic glutamate receptor 8 (Rattus norvegicus), sequence (P70579 whole entry, looked up): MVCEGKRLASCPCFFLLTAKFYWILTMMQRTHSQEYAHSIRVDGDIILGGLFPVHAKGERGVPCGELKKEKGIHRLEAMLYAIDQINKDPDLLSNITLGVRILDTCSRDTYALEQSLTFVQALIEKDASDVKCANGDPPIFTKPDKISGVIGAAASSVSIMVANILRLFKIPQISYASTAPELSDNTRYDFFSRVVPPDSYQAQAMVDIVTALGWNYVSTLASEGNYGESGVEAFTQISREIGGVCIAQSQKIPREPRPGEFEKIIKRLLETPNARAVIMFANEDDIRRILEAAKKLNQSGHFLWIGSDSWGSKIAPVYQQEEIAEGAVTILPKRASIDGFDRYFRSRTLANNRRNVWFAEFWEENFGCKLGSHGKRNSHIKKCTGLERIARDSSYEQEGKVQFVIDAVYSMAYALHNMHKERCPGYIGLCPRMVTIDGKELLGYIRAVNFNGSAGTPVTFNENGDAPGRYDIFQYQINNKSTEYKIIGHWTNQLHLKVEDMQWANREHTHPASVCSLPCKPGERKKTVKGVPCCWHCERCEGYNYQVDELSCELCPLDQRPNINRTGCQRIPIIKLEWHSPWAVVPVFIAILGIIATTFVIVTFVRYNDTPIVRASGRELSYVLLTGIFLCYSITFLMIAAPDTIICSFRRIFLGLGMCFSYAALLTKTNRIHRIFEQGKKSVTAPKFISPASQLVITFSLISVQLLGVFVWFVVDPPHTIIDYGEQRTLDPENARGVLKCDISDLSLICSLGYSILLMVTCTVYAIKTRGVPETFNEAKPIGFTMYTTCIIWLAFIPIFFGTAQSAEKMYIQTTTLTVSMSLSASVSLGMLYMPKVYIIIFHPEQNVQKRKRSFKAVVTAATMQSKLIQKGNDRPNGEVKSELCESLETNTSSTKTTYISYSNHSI

| SMILES | z-score |
| --- | --- |
| OCCN(Cc1ccccc1)Cc1ccccc1Cl | 0.0815 |
| CC(=O)c1cn(CC(=O)NCc2ccc3c(c2)OCO3)c2ccccc12 | -0.0873 |
| OC1CCCN(c2c3c(nc4cc(-c5cccc(Cl)c5)nn24)CCC3)C1 (stereo not given) | -0.591 |
| O=C(c1ccco1)N1CCN(S(=O)(=O)c2ccc3[nH]c(=O)oc3c2)CC1 | 0.249 |
| CSc1ccccc1NC(=O)C1CC(c2ccccc2O)=NO1 (stereo not given) | -0.288 |
| C=CCSc1nc2sc3c(c2c(=O)n1CC)CCc1ccccc1-3 | 2.62 |
| COc1c(Cl)cc(Cl)cc1CNCCNCC(C)O (stereo not given) | 3.74 (active) |
| CCOc1c2ccc(C(=O)NCc3cc(C(F)(F)F)cc(C(F)(F)F)c3)cc2nn1C | 0.112 |
| O=C(Nc1cnn(C23CC4CC(CC(C4)C2)C3)c1)c1cc(-c2ccccc2)on1 | 0.107 |
| Cc1scc(-c2n[nH]c(=S)n2C(C)c2ccccc2)c1C (stereo not given) | -1.43 |
| CC1CCN(C(=O)Cc2nn(C)c(=O)c3ccccc23)CC1 | 0.733 |
| O=C(N1CCOCC1)C12CC3CC(C1)CC(C(=O)N1CCOCC1)(C3)C2 | 0.153 |
| CCOCCCNC(=O)C(NC(=O)CC1NC(=O)NC1=O)c1ccc(Cl)cc1 (stereo not given) | -0.134 |
| CCc1nnc(NC(=O)CSc2nc(-c3ccc(F)cc3)cc(-c3ccccc3)c2C#N)s1 | 2.35 |
| CC12CC3CC(C)(C1)CC(C(=O)NC(=S)N1CCCCC1)(C3)C2 | 8.62 (active) |
| O=C(NC(=S)Nc1nc(-c2ccccc2)cs1)c1cccs1 | 1.03 |
| CCOCC(=O)Nc1nc2ccc(C)cc2s1 | -0.0136 |
| CCOC(=O)N1CCN(C(=O)CCCn2c(=S)[nH]c3ccc(Br)cc3c2=O)CC1 | 1.24 |
| O=C(O)C1[C@H]2C(=O)N(C3CCCC3)C[C@]23C=C[C@H]1O3 (stereo not given in full) | 0.231 |
| COc1ccccc1OCCNc1nc2c(c(=O)n(C)c(=O)n2C)n1C | 1.41 |
| CC(C)OC(=O)CC12CN3CN(C1)CC(CC(=O)OC(C)C)(C3)C2=O | 3.43 (active) |
| CCCCc1c(O)nc2sccn2c1=O | -0.251 |
| COc1ccc(/C=C/C(=O)c2cc(Br)ccc(=O)c2O)cc1 | 3.14 (active) |
| C(=N\N1CCN(Cc2ccccc2)CC1)/c1cccs1 | -0.298 |
| CCOC(=O)C1[C@H]2C(=O)N(CCCOC)C[C@]23C=C[C@H]1O3 (stereo not given in full) | -0.0146 |
| Cn1cnnc1SCC(=O)Nc1sc2c(c1C#N)CCCCC2 | 0.0796 |
| CCN(CC)CCCn1c(=S)[nH]c2cc(C(=O)OC)ccc2c1=O | 0.199 |

| SMILES | z-score |
| --- | --- |
| CCCn1nnnc1NC(=O)c1cccs1 | 0.876 |
| CCOC12CC(C)(C)CC(C)(CC3=C1C(=O)CC(C)(C)C3)C2 (stereo not given) | 2.32 |
| CNC(=O)c1sc(-c2ccccc2)nc1C | -0.396 |
| CC1CN(C(=O)C2CCCCC2)C(C)CN1C(=O)C1CCCCC1 (stereo not given) | 11.1 (active) |
| Nc1c(CO)nnn1-c1ccccc1 | -0.379 |
| O=C1CCCC(=O)C1=C1SCCCS1 | -0.18 |
| CCOCCCn1c(SCC(=O)/C(C#N)=C(\C)N)nc2ccccc2c1=O | -0.243 |
| COc1ccc(/C=C2\SC(=O)N=C2N)cc1OC | 0.0136 |
| CCOC(=O)/C(C#N)=C\C1=C(N2CCCC2)CC(C)(C)OC1 | 0.457 |
| COc1ccc(NC(=O)OCCn2c([N+](=O)[O-])cnc2C)cc1 | -0.144 |
| O=C(Nc1nnc(-c2ccc(Cl)cc2)o1)NC1CCCCC1 | -0.0226 |
| NC(=O)c1ccc(NC(=O)COC(=O)CC(NC(=O)c2ccccc2Cl)c2ccccc2)cc1 (stereo not given) | 1.26 |
| Cc1ccc(Cl)cc1NC(=O)Cn1cccc1 | -0.44 |
| COC(=O)c1ccc(C(=O)NC(=S)Nc2nc3c(s2)CC(C)CC3)cc1 (stereo not given) | 0.17 |
| COc1cccc(C2OC(=O)c3ccccc3N2C(C)=O)c1OC(C)=O (stereo not given) | 0.116 |
| C/C(=N\NC(=O)c1ccncc1)C12CC3CC(CC(C3)C1)C2 | -0.319 |
| COc1ccc(C(C)N2CC34C=CC(O3)C(C(=O)O)C4C2=O)cc1 (stereo not given) | 0.302 |
| Cc1ccccc1C(=NCCCN(C)C)c1ccccc1C | 0.825 |
| CN(C)CCN1C(=O)c2oc3ccccc3c(=O)c2C1c1ccc(F)cc1 (stereo not given) | 1.86 |
| CC(C)(C)c1ccc(-c2n[nH]c(=S)n2C2CCCC2)cc1 | 4.4 (active) |
| CCc1nc(NCc2ccco2)c2oc3ccccc3c2n1 | -0.48 |
| CCN(CC)CCNC(=O)C12CC3CC(C)(CC(C)(C3)C1)C2 | 0.873 |
| C=CCn1c(SCn2nnc3ccccc3c2=O)nnc1-c1ccc(Br)cc1 | 0.482 |
| C(=N\c1nccs1)/c1c[nH]c2ccccc12 | -0.861 |
| CCOC(=O)CSc1n[nH]c(NC(=O)c2cccc(C(F)(F)F)c2)n1 | -0.122 |
| O=C(Nc1ccccc1)N(C1=NCCCCS1)c1cccc2ccccc12 | -0.463 |
| Cc1ccc(S(=O)(=O)N(C)C)cc1NC(=O)COC(=O)CCC(=O)c1ccc(F)cc1 | -0.39 |

| SMILES | z-score |
| --- | --- |
| CCN(CC)S(=O)(=O)c1ccc(C(=O)NCc2n[nH]c(=S)n2-c2ccccc2OC)cc1 | -0.0139 |
| CN1CCN(CC(O)COCc2ccc3c(c2)OCO3)CC1 (stereo not given) | 0.1 |
| Cc1cccc(NC(=S)NNC(=O)c2csc3c2CCC(C)C3)c1 (stereo not given) | 9.39 (active) |
| O=C(COC(=O)C12CC3CC(CC(C3)C1)C2)Nc1nc2c(F)c(F)c(F)cc2s1 | -0.635 |
| Cc1ccc(/C(O)=C/C(=O)C(=O)NNC(=O)C(O)(c2ccccc2)c2ccccc2)cc1 | 2.44 |
| CCCn1c(C)cc(/C=C(\C#N)C(=O)OCC(=O)Nc2cc(OC)c(OC)c(OC)c2)c1C | -0.21 |
| CC(C)OC(=O)CC12CN(C)CC(CC(=O)OC(C)C)(CN(C)C1)C2=O | 0.458 |
| COc1ccc(C)c(S(=O)(=O)Nc2ccc(OCC(=O)O)cc2)c1 | 0.2 |
| CCn1c(=S)[nH]c2ccccc21 | 0.63 |
| C=C1c2cc(C)ccc2NC(=O)N1c1ccc(C)cc1 | -0.68 |
| Cc1ccc(C(=O)Nc2ccc(S(=O)(=O)NCc3ccco3)cc2)cc1 | 0.0377 |
| CCCN(CCC)S(=O)(=O)c1ccc(C(=O)Nc2nnc(CSC)o2)cc1 | 0.35 |
| O=C(CN1CCN(Cc2ccccc2)CC1)Nc1cccc(C(F)(F)F)c1 | 7.94 (active) |
| Cc1ccc(CNC(=O)COc2ccccc2-c2ccccc2)cc1 | -0.0564 |
| CCCn1c(=N)n(CCOCCOCCn2c(=N)n(CCC)c3ccccc32)c2ccccc21 | 0.012 |
| OCCNc1ncnc2c1ncn2Cc1ccccc1 | -0.662 |
| CCCNC(=S)Nc1ccc(Oc2ccccc2)cc1 | 0.463 |
| O=C(COc1ccc(Cl)cc1Cl)NC(=S)N1CCCc2ccccc21 | 13.2 (active) |
| C=C(C)CNC(=S)N/N=C(\C)c1ccc(Cl)s1 | 2.26 |
| CCCCCCCC1CC(CSC(=N)N)OC1=O (stereo not given) | 5.96 (active) |
| Cc1cc(C)nc(-n2nc(C)c(Oc3ccccc3O)c2C)n1 | -0.176 |
| Fc1ccccc1CNC(=S)Nc1ccc(Cl)cc1 | 2.23 |
| CC1CCN(CCCn2c(=S)[nH]c3ccccc3c2=O)CC1 | 0.0115 |
| C#CCn1c(=NC(=O)c2ccccc2[N+](=O)[O-])sc2cc(S(C)(=O)=O)ccc21 | -0.119 |
| CN(C)c1ccc(/C=N\Nc2nc(-c3ccccc3)cc(=O)[nH]2)cc1 | -0.138 |
| COc1cc(C=O)ccc1OS(=O)(=O)c1ccccc1[N+](=O)[O-] | -0.429 |
